According to PubChem BioAssay (NCATS):
Inconclusive results are not listed. Activity calls are given as the source filed them. Unless noted, calls follow the shape of the dose curve; as a rule, active = well fitted curve in the direction sought with a large enough effect; inconclusive = small, poorly fitted or top-dose-only effect, or another doubt; inactive = no such curve, though single readings can be large; an effect the other way counts as inactive or inconclusive.

What was measured:
[1] = Cell Viability - BJ (AID 421; calls by dose curve;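 also: potency is read from the fitted curve at half-maximal effect; cells exposed to compound for 40 hours at 37 °C before readout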); settings: BJ fibroblast viability, qHTS
Summary of the method: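 Normal human BJ foreskin fibroblasts, 1500/well in complete medium, treated 40 hr at 37 °C. Cellular ATP by CellTiter-Glo luminescence; normalized to DMSO and 100 uM tamoxifen, AC50 from Hill fit.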

[2] = Cell Viability - Jurkat (AID 426;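 active = dose-dependent loss of cell ATP signal giving a full or clear fitted curve, ranked by lower potency value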; also: potency is read from the fitted curve at half-maximal effect); settings: qHTS
Summary of the method: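 Jurkat (Clone E6-1) cells, 5000/well in complete medium, exposed to compounds for 40 hr at 37C; intracellular ATP measured by CellTiter-Glo luminescence after 20 min at room temperature. AC50 from Hill fits.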

[3] = Cell Viability - Hek293 (AID 427;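 active = compounds whose dose-response curve shows a full or clear partial loss of cell viability, called from curve shape rather than a numeric limit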;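 also: potency is read from the fitted curve at half-maximal effect; cells exposed to compound for 40 hours at 37 °C before reading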); settings: qHTS
Summary of the method: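 HEK293 cells in complete medium were exposed to compound for 40 hr at 37 °C, then cellular ATP was read by CellTiter-Glo luminescence. Data were normalized to DMSO (basal) and 100 uM tamoxifen (100% inhibition), and AC50 came from Hill fits.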

[4] = Cell Viability - HepG2 (AID 433; calls by dose curve;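 also: potency is read from the fitted curve at half-maximal effect; potency for ATP loss meaning cytotoxicity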); settings: qHTS
Summary of the method: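 HepG2 hepatocellular carcinoma cells (1500/well) were treated with compounds for 40 h at 37 °C in complete medium; intracellular ATP was read by CellTiter-Glo luminescence. Data were normalized to DMSO and 100 uM tamoxifen, and AC50 came from Hill fits.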

[5] = Cell Viability - MRC5 (AID 434; calls by dose curve;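 also: potency is read from the fitted curve at half-maximal effect; potency reflects cytotoxicity seen as loss of intracellular ATP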); settings: MRC5 lung fibroblast viability, qHTS
Summary of the method: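 MRC5 normal human lung fibroblasts (1500/well) were treated with compounds for 40 hr at 37 °C in complete medium, and viable cells were measured as intracellular ATP by CellTiter-Glo luminescence. AC50 came from Hill fits, normalized to DMSO and 100 uM tamoxifen.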

[6] = Cell Viability - SK-N-SH (AID 435; calls by dose curve;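 also: potency is read from the fitted curve at half-maximal effect; compound exposure lasted 40 h at 37 °C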); settings: SK-N-SH neuroblastoma cell viability qHTS
Summary of the method: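 SK-N-SH human neuroblastoma cells (1500/well) were exposed to compounds in complete medium for 40 h at 37 °C, and intracellular ATP was then measured by CellTiter-Glo luminescence. AC50 was taken from Hill fits, normalized to DMSO and 100 uM tamoxifen.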

[7] = molecular target: Mitogen-activated protein kinase 10 (Mus musculus) (UniProt Q61831); experiment: JNK3 AlphaScreen Assay (AID 530; active = well fitted curve in either direction with a large enough effect, not every such curve was filed as active;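 also: kinase came from lysate of stimulated human HepG2 cells; signal reports phosphorylation of biotinylated GST-cJun 1-79 at Ser73 with 10 µM ATP; % is scaled to controls: 0 for no effect and ±100 for the full control effect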); settings: JNK3 lysate, c-Jun phosphorylation; series mostly up to 57.1 µM
Summary of the method: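 Inhibitors reduce antibody binding to phosphorylated biotin-cJun, lowering AlphaScreen luminescence. Lysates from HepG2 cells pre-activated by IL-1beta plus TNF-alpha supplied JNK3; compounds were titrated.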

[8] = Cell Viability - N2a (AID 540); settings: N2a mouse neuroblastoma cell viability; activity change, negative = cytotoxicity: at 92.2 µM (top of the series);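 also: plate controls were DMSO alone for no effect and tamoxifen control for full effect; nearly all actives have a fitted effect of over 45% in size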
Summary of the method: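 Mouse neuroblastoma N2a cells, 1500/well, exposed to compounds 40 h at 37 °C in complete medium. Viability measured as cellular ATP by CellTiter-Glo luminescence; AC50 from Hill fits of concentration-response.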

[9] = Cell Viability - NIH 3T3 (AID 541); settings: NIH 3T3 cell viability, qHTS; activity change, negative = cytotoxicity: at 92.2 µM (top of the series);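 also: plate controls were DMSO alone for no effect and tamoxifen positive control for full effect; nearly all actives have a fitted effect of over 25% in size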
Summary of the method: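 Mouse NIH 3T3 fibroblasts, 1000 cells/well, rested 5 hr at 37 °C, then exposed to compound for 40 hr at 37 °C in complete medium. Viability read as intracellular ATP by CellTiter-Glo luminescence; AC50 from Hill-equation fits of concentration-response data.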

[10] = Cell Viability - HUV-EC-C (AID 542); settings: HUV-EC-C endothelial cell viability, qHTS; series mostly up to 92.2 µM; also: % is scaled to controls: 0 for no effect and ±100 for the full control effect; nearly all actives have a fitted effect of over 35% in size
Summary of the method: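 HUV-EC-C human vascular endothelial cells, 1000/well, exposed to compound for 40 hr at 37 °C in complete medium. Intracellular ATP was read by CellTiter-Glo luminescence. AC50 came from Hill-equation fits of concentration-response data.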

[11] = Cell Viability - H-4-II-E (AID 543); settings: H-4-II-E rat hepatoma viability; series mostly up to 92.2 µM; also: % is scaled to controls: 0 for no effect and ±100 for the full control effect; nearly all actives have a fitted effect of over 35% in size
Summary of the method: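 Rat hepatoma H-4-II-E cells, 1500 per well, treated 40 h at 37 °C in complete medium. Cellular ATP read by CellTiter-Glo luminescence; AC50 from Hill fits of concentration-response.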

[12] = Cell Viability - SH-SY5Y (AID 544); settings: SH-SY5Y neuroblastoma cell viability; viability change, negative = cytotoxic: at 92.2 µM (top of the series); also: nearly all actives have a fitted effect of over 55% in size
Summary of the method: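 SH-SY5Y human neuroblastoma cells (1500/well) incubated 5 h, then compound-treated 40 h at 37 °C in complete medium. Viability read as intracellular ATP by CellTiter-Glo luminescence after 20 min; AC50 from Hill-equation fits of qHTS concentration-response.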

[13] = Cell Viability - Renal Proximal Tubule (AID 545); settings: renal proximal tubule cells viability, primary cells of rat origin; series mostly up to 91.7 µM; also: nearly all actives have a fitted effect of over 40% in size
Summary of the method: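 Primary rat renal proximal tubule cells (1000/well) were treated with compounds for 40 hr at 37 °C in complete medium. Intracellular ATP was measured by CellTiter-Glo luminescence, and AC50 values came from Hill-equation fits of concentration-response data.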

[14] = Cell Viability - Mesenchymal (AID 546); settings: mesenchymal cells viability, qHTS; series mostly up to 91.7 µM;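 also: cells exposed to compound for 40 hours before reading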
Summary of the method: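 Normal human renal glomerulus-derived kidney mesenchymal cells, 1000 per well in complete medium, were treated with compounds for 40 hr at 37 °C. Viability was read as intracellular ATP by CellTiter-Glo luminescence; AC50 values came from Hill-equation fits of qHTS concentration-response data.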

[15] = Cellular Toxicity (caspase-3) HepG2 (AID 654); settings: HepG2 caspase-3 activation, luminescence; series mostly up to 92.2 µM;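 also: cells exposed to compound for 16 hours before reading; 0% = DMSO alone and 100% = caspase signal from 100 µM tamoxifen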
Summary of the method: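 HepG2 cells (1500/well) were treated 16 h at 37 °C in complete medium, then caspase 3/7 activity was read by Caspase-Glo luminescence. Data were normalized to DMSO and 100 uM tamoxifen; AC50 came from Hill-equation fits of qHTS concentration-response.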

[16] = Cellular Toxicity (caspase-3) Jurkat (AID 655); settings: Jurkat caspase-3 activation, luminescence; caspase-3 activation: at 92.2 µM (top of the series), DMSO = 0%, tamoxifen = 100%;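 also: cells exposed to compound for 16 h at 37 °C before reading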
Summary of the method: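 Jurkat cells (5000/well) in complete medium were treated with compounds for 16 hr at 37 °C, then Caspase-Glo 3/7 luminescence was read after 20 min at room temperature. Data normalized to DMSO (basal) and 100 uM tamoxifen (100%); AC50 from Hill fit.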

[17] = Cellular Toxicity (caspase-3) HUV-EC-C (AID 656); settings: HUV-EC-C cells, caspase-3 activation (apoptosis), vehicle = 0, 100 µM tamoxifen = 100%; series mostly up to 92.2 µM
Summary of the method: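 HUV-EC-C endothelial cells, 1000/well, were pre-incubated 5 hr at 37°C, then exposed to compounds for 16 hr at 37°C. Caspase-Glo 3/7 luminescence was read after 20 min at room temperature. AC50 came from Hill fits, normalized to DMSO and 100 uM tamoxifen.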

[18] = Cellular Toxicity (caspase-3) SHSY5Y (AID 657); settings: SH-SY5Y caspase-3 activation, DMSO zero, 10 µM staurosporine = 100%; series mostly up to 91.7 µM
Summary of the method: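 SH-SY5Y human neuroblastoma cells (1500/well) were treated with compounds for 16 h at 37 °C, then Caspase-Glo 3/7 luminescence was read after 1 h at room temperature. Data normalized to DMSO and 10 uM staurosporine; AC50 from Hill fits.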

[19] = Cellular Toxicity (caspase-3) BJ (AID 658); settings: BJ fibroblasts, luminescence, normalized: DMSO 0%, staurosporine 100%; series mostly up to 91.7 µM
Summary of the method: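 Luminescent aminoluciferin-substrate cleavage reports caspase 3/7 activity in normal human BJ fibroblasts after 16 hr compound exposure at 37 °C. Normalized to DMSO (basal) and 10 uM staurosporine (100%); AC50 from Hill fit of concentration-response.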

[20] = Cellular Toxicity (caspase-3) MRC-5 (AID 659); settings: MRC-5 cells, luminescence, normalized: DMSO 0%, 10 µM staurosporine 100%; series mostly up to 91.7 µM
Summary of the method: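 Luminescence from caspase-cleaved aminoluciferin substrate (Caspase-Glo 3/7, 1 hr RT) reports caspase 3/7 activity in MRC-5 lung fibroblasts after 16 hr compound exposure. Normalized to DMSO basal and 10 uM staurosporine as 100%; AC50 from Hill fits.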

Cc1ccc(C(C)(C)C)cc1
inactive: Potency [1] > 92 µM | Potency [2] > 92 µM | Potency [3] > 92 µM | Potency [4] > 92 µM | Potency [5] > 92 µM | Potency [6] > 92 µM | outcome [7] | activity change, negative = cytotoxicity [8] -7.24% | Potency [9] | Potency [10] | Potency [11] | Potency [12] | Potency [13] | Potency [14] | Potency [15] | caspase-3 activation [16] 1.39% | outcome [17] | outcome [18] | outcome [19] | outcome [20]

CCCC=O
inactive: Potency [1] > 92 µM | Potency [2] > 92 µM | Potency [3] > 92 µM | Potency [4] > 92 µM | Potency [5] > 92 µM | Potency [6] > 92 µM | outcome [7] | activity change, negative = cytotoxicity [8] -20.1% | Potency [9] | Potency [10] | Potency [11] | Potency [12] | Potency [13] | Potency [14] | Potency [15] | caspase-3 activation [16] -0.873% | outcome [17] | outcome [18] | outcome [19] | outcome [20]

Nc1cccc(N)c1
inactive: Potency [1] > 92 µM | Potency [2] > 92 µM | Potency [3] > 92 µM | Potency [4] > 92 µM | Potency [5] > 92 µM | Potency [6] > 92 µM | outcome [7] | activity change, negative = cytotoxicity [8] -0.534% | Potency [9] | Potency [10] | Potency [11] | Potency [12] | Potency [13] | Potency [14] | Potency [15] | caspase-3 activation [16] 0.427% | outcome [17] | outcome [18] | outcome [19] | outcome [20]

CC#N
inactive: Potency [1] > 92 µM | Potency [2] > 92 µM | Potency [3] > 92 µM | Potency [4] > 92 µM | Potency [5] > 92 µM | Potency [6] > 92 µM | outcome [7] | activity change, negative = cytotoxicity [8] 0.749% | Potency [9] | Potency [10] | Potency [11] | Potency [12] | Potency [13] | Potency [14] | Potency [15] | caspase-3 activation [16] 1.05% | outcome [17] | outcome [18] | outcome [19]

O=C(Cl)c1cccc([N+](=O)[O-])c1
inactive: Potency [1] > 92 µM | Potency [2] > 92 µM | Potency [3] > 92 µM | Potency [4] > 92 µM | Potency [5] > 92 µM | Potency [6] > 92 µM | outcome [7] | activity change, negative = cytotoxicity [8] 5.21% | Potency [9] | Potency [10] | Potency [11] | Potency [12] | Potency [13] | Potency [14] | Potency [15] | caspase-3 activation [16] 2.23% | outcome [17] | outcome [18] | outcome [19]

O=C(O)c1ccc(Cl)c(Cl)c1
inactive: Potency [1] > 92 µM | Potency [2] > 92 µM | Potency [3] > 92 µM | Potency [4] > 92 µM | Potency [5] > 92 µM | Potency [6] > 92 µM | outcome [7] | activity change, negative = cytotoxicity [8] 1.1% | Potency [9] | Potency [10] | Potency [11] | Potency [12] | Potency [13] | Potency [14] | Potency [15] | caspase-3 activation [16] -1.55% | outcome [17] | outcome [18] | outcome [19] | outcome [20]

O=P(O)(OCc1ccccc1)OCc1ccccc1
inactive: Potency [1] > 92 µM | Potency [2] > 92 µM | Potency [3] > 92 µM | Potency [4] > 92 µM | Potency [5] > 92 µM | Potency [6] > 92 µM | outcome [7] | activity change, negative = cytotoxicity [8] 4.67% | Potency [9] | Potency [10] | Potency [11] | Potency [12] | Potency [13] | Potency [14] | Potency [15] | caspase-3 activation [16] 1.88% | outcome [17] | outcome [18] | outcome [19] | outcome [20]

CCC(C)(C)C(=O)O
inactive: Potency [1] > 92 µM | Potency [2] > 92 µM | Potency [3] > 92 µM | Potency [4] > 92 µM | Potency [5] > 92 µM | Potency [6] > 92 µM | outcome [7] | activity change, negative = cytotoxicity [8] 6.55% | Potency [9] | Potency [10] | Potency [11] | Potency [12] | Potency [13] | Potency [14] | Potency [15] | caspase-3 activation [16] -0.0519% | outcome [17] | outcome [18] | outcome [19] | outcome [20]

COCCOC(=O)c1ccccc1C(=O)OCCOC
inactive: Potency [1] > 92 µM | Potency [2] > 92 µM | Potency [3] > 92 µM | Potency [4] > 92 µM | Potency [5] > 92 µM | Potency [6] > 92 µM | outcome [7] | activity change, negative = cytotoxicity [8] 4.24% | Potency [9] | Potency [10] | Potency [11] | Potency [12] | Potency [13] | Potency [14] | Potency [15] | caspase-3 activation [16] 0.0969% | outcome [17] | outcome [18] | outcome [19] | outcome [20]

O=C(O)c1ccccc1[N+](=O)[O-]
inactive: Potency [1] > 92 µM | Potency [2] > 92 µM | Potency [3] > 92 µM | Potency [4] > 92 µM | Potency [5] > 92 µM | Potency [6] > 92 µM | outcome [7] | activity change, negative = cytotoxicity [8] 4.07% | Potency [9] | Potency [10] | Potency [11] | Potency [12] | Potency [13] | Potency [14] | Potency [15] | caspase-3 activation [16] -0.644% | outcome [17] | outcome [18] | outcome [19] | outcome [20]

CC(=O)Nc1cccc(N)c1
inactive: Potency [1] > 92 µM | Potency [2] > 92 µM | Potency [3] > 92 µM | Potency [4] > 92 µM | Potency [5] > 92 µM | Potency [6] > 92 µM | outcome [7] | activity change, negative = cytotoxicity [8] 5.61% | Potency [9] | Potency [10] | Potency [11] | Potency [12] | Potency [13] | Potency [14] | Potency [15] | caspase-3 activation [16] 1.66% | outcome [17] | outcome [18] | outcome [19] | outcome [20]
